The record followed here is PubChem BioAssay.

Assay [1] can be described thus: polyglutamine-triggered caspase-3 activation inhibitors, cell-based (AID 1583). The following applies: polyglutamine-induced caspase-3 activation, cell assay; stronger effect = higher value;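 tested at 10 µM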.
Assay [2] in a line: suppressors of polyQ aggregation in yeast, 75Q-TubU reporter (AID 1593). The following applies: Yeast 75Q polyglutamine aggregation reporter.
A short description of assay [3]: rescue of polyQ-huntingtin neuronal dysfunction in worms, whole organism, C. elegans mechanosensory neurons, N-terminal huntingtin (AID 1599). The following applies: touch response, stronger effect = higher value.
Assay [4] can be described thus: inhibitors of mitochondrial cytochrome c release, biochemical, purified mitochondria (AID 1603).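 Further: mouse liver mitochondria challenged with calcium chloride; signal normalized to the plate average as 100%.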 Particulars: stronger effect = lower value.
Assay [5] is described as follows: inhibitors of polyQ protein aggregation (AID 1604). The following applies: polyglutamine-induced protein aggregation inhibition assay; stronger effect = higher value; tested at 2.5 µM.
A short description of assay [6]: enhancers of glutamate uptake in motor neurons, MN-1 cell line (AID 1612).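 Further: tested at 1 µM final; 0% = mean of DMSO vehicle wells on each plate; positive means more glutamate uptake than control and negative means less.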 The following applies: MN-1 motor neuron cells, stronger effect = higher value.
Assay [7] is described as follows: reducers of polyQ inclusions in PC12 cells, cell-based, NGF-treated PC12, GFPQ80 (AID 1614).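 Further: lower means fewer inclusions and 0 means no inclusions at all.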 Particulars: PC12 NGF-treated GFP-polyQ80 inclusion reduction.
Assay [8] can be described thus: suppressors of polyglutamine aggregation in yeast, 75Q-TubH (AID 1616). The following applies: S. cerevisiae 75Q-TubH polyglutamine aggregation suppression; stronger effect = higher value.
The nature of assay [9]: liver-stage malaria parasite growth inhibition, primary screen, cell-based, HepG2, luciferase luminescence, HepG2 viability (AID 624349).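 Further: 100% = mean of DMSO negative control wells on the same plate.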 The following applies: P. berghei liver stage in HepG2, luciferase luminescence, concentration not given here; parasite load remaining: stronger effect = lower value; viability: measured here: HepG2 viability without parasites.
Assay [10] is described as follows: differential killing of epithelial or mesenchymal cells, primary screen, imaging, PC-3E GFP, TEM4-18 mCherry, co-culture (AID 1345086;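 active means compounds killing one labelled cell type while sparing the other, by normalised counts and ratio limits, not self-fluorescent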;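 on all read-outs here: cells exposed to compound for 72 h before imaging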;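 on red/green cell ratio (normalised): normalised mesenchymal count divided by normalised epithelial count so high means epithelial killing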). Particulars: imaging cell counts, at 1 µM; for red/green cell ratio (normalised): actives lie on both sides, counts scaled to control wells, 1 = unselective.
Assay [11] in a line: sensitizers of A549 cells to miR-34 induction, primary screen, imaging, A549 dox-inducible miR-34, nuclei and caspase counts (AID 1347080;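 active means compounds whose cell count with miR-34 switched on is under 0.7 times the count with it off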). The following applies: A549 miR-34 inducible, Hoechst nuclei count, 48 h.
The mark [12] stands for this setting: measured here: epithelial PC-3E GFP cell survival.
Setting [13] is: measured here: mesenchymal TEM4-18 mCherry cell survival.
Setting [14] is: stronger effect = lower value, cell number ratio, induced over uninduced.
Where [15] appears, read: measured here: relative caspase fold change +Dox/-Dox.
[16] abbreviates: measured here: total cells with miR-34 induction, stronger effect = lower value.
[17] abbreviates: measured here: total cells without miR-34 induction.

Several values for one entry are separate records, joined by “and”; a condition that tells them apart may be missing. Equal values may be shown once. For some of these results: Results with a measured potency or affinity are listed apart. Activity calls are given as the source filed them. Unless noted, no stated cut-off is given here; in the data, active means parasite load remaining mostly below about 12% (no sharp cut-off); inactive means mostly above about 10%.

Broadly, the inhibition is the change of the read-out against control, counted positive when it falls. A word on the viability: it is a read-out of living cells in per cent, often relative to untreated cells. With `CC(COc1ccccc1)NC(C)[C@H](O)c1ccc(O)cc1` (stereo not given in full), the inhibition in assay [1] was -10.5%. The molecule further registered a score in assay [2] of 1.07. For the same molecule, the rescue above control in assay [3] is -0.43. Also, in [4], the cytochrome c release ratio came out at 0.93. In addition, the inhibition of aggregation in assay [5] is 67.5%. The glutamate uptake change in [6] turned out to be 5.98%. For the same molecule, the inclusion score in assay [7] was determined as 2. In assay [8], the aggregation suppression score turned out to be 0.981. Moreover, the parasite load remaining in assay [9] was 58.3% (inactive). In [9], the viability was 72.5% and 101%. Moreover, in assay [10], the red/green cell ratio (normalised) is 1.11 (inactive). The normalised cell number in assay [10] (setting [12]) was determined as 1.16; in assay [10] (setting [13]), 1.29. Also, the fold change is 0.796 (inactive) in assay [11] (setting [14]) and 1.19 in assay [11] (setting [15]). In addition, the cell count in assay [11] (setting [16]) was 10800; in [11] (setting [17]), 13600.
On to `O=C(O)CCCCC1SCC2NC(=O)NC21` (stereo not given), for which the inhibition in assay [1] came to 27.9%. The molecule also yielded a score in assay [2] of 1.08. Further, the rescue above control in [3] was found to be 4.79. Moreover, the cytochrome c release ratio in assay [4] was 0.89. The inhibition of aggregation in assay [5] is 0%. The glutamate uptake change in [6] was -4.28%. The molecule further yielded an inclusion score in assay [7] of 2. In addition, the aggregation suppression score in assay [8] came out at 1.3. In assay [9], the parasite load remaining was 40.6% (inactive) and 36.1% (inactive). For the same molecule, in assay [9], the viability was 78% and 88.2%. Also, the red/green cell ratio (normalised) in [10] is 1.21 (inactive). Moreover, the normalised cell number came out at 1.02 in [10] (setting [12]) and 1.23 in assay [10] (setting [13]). Besides, the fold change in assay [11] (setting [14]) was 0.892 (inactive); in [11] (setting [15]), 3.76. Further, the cell count in assay [11] (setting [16]) turned out to be 12200; in [11] (setting [17]) it was 13700.
Consider `CN[C@@H]1C(OC2[C@H](O[C@H]3[C@H](O)[C@@H](O)[C@H](N=C(N)N)[C@@H](O)[C@@H]3N=C(N)N)OC(C)[C@]2(O)CO)OC(CO)C(O)C1O` (stereo not given in full), for which, in [1], the inhibition is -7.45%. The molecule further registered a score in assay [2] of 1.24. This molecule yielded a rescue above control in assay [3] of 1.04. The cytochrome c release ratio in [4] turned out to be 0.93. This molecule returned an inhibition of aggregation in assay [5] of 82.2%. In addition, in assay [6], the glutamate uptake change is -1.61%. Also, in assay [7], the inclusion score came to 2. This molecule also yielded an aggregation suppression score in assay [8] of 1.17. Further, the parasite load remaining in assay [9] is 87.5% (inactive) and 63.1% (inactive). Moreover, the viability in [9] is 69.8% and 93.3%. Besides, the red/green cell ratio (normalised) in assay [10] is 1.34 (inactive). The figures for the normalised cell number in [10] (setting [12]) and in [10] (setting [13]) were 1.05 and 1.41, respectively. Moreover, the results for the fold change in [11] (setting [14]) and in [11] (setting [15]) were 0.819 (inactive) and 1.34, respectively. Moreover, the cell count in assay [11] (setting [16]) was determined as 10800; in assay [11] (setting [17]), 13200.
Consider `CCN1CCN(C(=O)NC(C(=O)NC2C(=O)N3C(C(=O)O)=C(CSc4nnnn4C)CSC23)c2ccc(O)cc2)C(=O)C1=O` (stereo not given), for which the inhibition in assay [1] was determined as 16.1%. For the same molecule, in [2], the score amounted to 1.1. Also, the rescue above control in assay [3] is -10. The cytochrome c release ratio in assay [4] turned out to be 0.84. The inhibition of aggregation in assay [5] was determined as 50.2%. Moreover, in assay [6], the glutamate uptake change worked out at 15.1%. The molecule also registered an inclusion score in assay [7] of 2. This molecule also gave an aggregation suppression score in [8] of 1.47. Moreover, the parasite load remaining in assay [9] is 146% (inactive) and 45.3% (inactive). The viability in [9] was 72.7% and 103%. The red/green cell ratio (normalised) in [10] is 1.23 (inactive). The normalised cell number in assay [10] (setting [12]) was 0.99; in assay [10] (setting [13]), 1.22. For the same molecule, the results for the fold change in [11] (setting [14]) and in [11] (setting [15]) were 0.914 (inactive) and 3.35, respectively. Moreover, the cell count in assay [11] (setting [16]) stood at 12000; in [11] (setting [17]), 13100.
On to `CC(=O)OCC(=O)[C@@]1(O)CCC2C3CCC4=CC(=O)CC[C@]4(C)C3C(=O)C[C@@]21C` (stereo not given in full), for which the inhibition in [1] was -3.61%. The same molecule yielded a score in assay [2] of 1.04. The rescue above control in [3] is -2.34. Besides, the cytochrome c release ratio in assay [4] is 0.91. In assay [5], this molecule registered an inhibition of aggregation of 69.7%. Besides, in assay [6], the glutamate uptake change was -1.1%. The inclusion score in assay [7] turned out to be 2. Further, the aggregation suppression score in assay [8] was 0.738. Also, in assay [9], the parasite load remaining is 120% (inactive) and 65.9% (inactive). For the same molecule, the viability in assay [9] was 67.1% and 90.7%. Moreover, the red/green cell ratio (normalised) in [10] was 1.08 (inactive). In addition, the normalised cell number in [10] (setting [12]) is 1.08; in [10] (setting [13]) it was 1.17. The fold change in assay [11] (setting [14]) is 0.911 (inactive); in assay [11] (setting [15]) it was 0.583. For the same molecule, the results for the cell count in assay [11] (setting [16]) and in assay [11] (setting [17]) were 11400 and 12500, respectively.
